The values below come from PubChem BioAssay (Tox21).

Structures are written as SMILES. Records with an inconclusive call do not appear. Where a call stands in place of a potency, no number is given. Values without a mark were called inactive. Activity calls are given as the source filed them. Calls follow the shape of the full dose curve.
Potency is read from the fitted curve at half-maximal effect.

The assay can be described thus: p53 small molecule agonists, cell-based qHTS assay with human liver microsomes: qHTS cell viability counter screen (AID 1963579). Also: nearly all actives have a fitted effect of over 45% in size. The note with it: p53RE-bla HCT-116 viability, ATP luminescence, 16 h, HLM; series mostly up to 66 µM; activity change, negative = cytotoxicity: at the top concentration. An excerpt:
National Center for Advancing Translational Sciences [NCATS]
Division of Preclinical Innovation [DPI]
U.S. Environmental Protection Agency [EPA]
National Institutes of Environmental Health Sciences [NIEHS]
National Toxicology Program [NTP]
U.S. Food and Drug Administration [FDA]
p53, a tumor suppressor protein, is activated following cellular insult, including DNA damage and other cellular stresses. The activation of p53 regulates cell fate by inducing DNA repair, cell cycle arrest, apoptosis, or cellular senescence. The activation of p53, therefore, is a good indicator of DNA damage and other cellular stresses. […] The activation of the reporter gene under culture conditions can be detected by fluorescence intensity. This cell line was used to screen the Tox21 10K compound library in the condition of presence of human liver microsomes and to identify agonists that activate the p53 signaling pathway after in vitro metabolic activation (Ooka et al., Archive of Toxicology 96:1975-1987, 2022).
Tox21 Assay Protocol Summary:
The p53RE-bla cells were dispensed at 4,000cells/3ul/well in 1536-well black-clear bottom plates. After the assay plates were incubated at 37 C, 5% CO2 incubator for 5 hours, 23 nL of compounds dissolved in DMSO, positive controls or DMSO only was transferred to the assay plate. Following compound addition, 3 uL of human liver microsomes (XenoTech, Kansas City, KS) at final concentration of 0.5 mg/mL and 1uL of B-Nicotinamide adenine dinucleotide 2'-phosphate (NADPH) at final concentration of 0.5 mg/mL were transferred to the assay plate. The plates were incubated at 37 C for 16 hours. 1 uL of LiveBLAzer detection mixture was added to each well and the plates were incubated at room temperature in the dark for 2 h. Fluorescence intensity at 460 and 530 nm emission and 405 nm excitation were measured by an Envision plate reader. For cell viability readout that measures cytotoxicity, 4 ul/well of CellTiter-Glo reagent was added into the assay plates using a Flying Reagent Dispenser. After 30 min incubation at room temperature, the luminescence intensity in the plates was measured using a ViewLux plate reader.
In the case of `COC[C@H](C)N(C(=O)CCl)c1c(C)csc1C`, the “activity change, negative = cytotoxicity” value was 0.441%.
For the compound `CN(C)C(=O)Nc1cccc(C(F)(F)F)c1`, the Potency entry is “inactive”.
Consider `CC(O)CN1CCN(CC(=O)[O-])CCN(CC(=O)[O-])CCN(CC(=O)[O-])CC1.[Gd+3]` (stereo not given), for which the “activity change, negative = cytotoxicity” value was 6.08% [at 30.3 µM].
Consider `Nc1ccc(-c2ccccc2)cc1`, for which the Potency entry is “inactive”.
On to `CC(=[OH+])/C=C(/C)[O-].CC(=[OH+])/C=C(\C)[O-].CC(=[OH+])/C=C(\C)[O-].[Fe]`, for which the “activity change, negative = cytotoxicity” value was 5.37%.
Take `COP(N)(=O)SC` (stereo not given): the Potency entry was “inactive”.
As for `CCOP(=O)(CN(CCO)CCO)OCC`, the “activity change, negative = cytotoxicity” value is 11.5%.
For the compound `CCC(C)c1cc([N+](=O)[O-])cc([N+](=O)[O-])c1O` (stereo not given), the Potency entry is “inactive”.
Turning to `NNC(=O)c1ccccc1`, the Potency is 41.9 µM (active).
The same measure, in the same setting: for `CN(C)CCC#N` the value was “inactive”.
As for `O=S(=O)(O)O`, the Potency result was “inactive”.
Still for that read-out and setting: for `Brc1ccc(Oc2cc(Br)c(Br)cc2Br)c(Br)c1` the value was “inactive”; for `N#Cc1nn(-c2c(Cl)cc(C(F)(F)F)cc2Cl)c(N)c1S(=O)C(F)(F)F` (stereo not given), “inactive”; for `CC(C)C#N`, “inactive”.
Same read-out and setting: for `Oc1ccccc1Cl` the value was “inactive”.
Consider `FC(Cl)(Cl)Cl`, for which the “activity change, negative = cytotoxicity” value is 1.76%.
In the case of `Nc1ccc(Cl)cc1`, the Potency result is “inactive”.
As for `CC(C)(O)C(Cl)(Cl)Cl`, the “activity change, negative = cytotoxicity” value is 0.828% [at 30.3 µM].
In the case of `Nc1ccc2ccccc2c1`, the Potency result was “inactive”.
Consider `N#CCBr`, for which the “activity change, negative = cytotoxicity” value is -0.742%.
In the case of `CCCCCCCCCC(CC)c1ccc(S(=O)(=O)O)cc1` (stereo not given), the Potency result was “inactive”.
On the same count and under the same terms, for `CC1(C)C(C=C(Cl)Cl)C1C(=O)OC(C#N)c1cccc(Oc2ccccc2)c1` (stereo not given) the value was “inactive”; for `O=C(O)COc1ccccc1`, “inactive”.
Still for that read-out and setting: for `S=C1NCCN1` the value was “inactive”; for `N#Cc1cccc(C#N)c1`, “inactive”.
Regarding `CC(Cl)C(=O)O` (stereo not given), the “activity change, negative = cytotoxicity” value is 4.5%.
On the same count and under the same terms, for `O=C(NCc1cccnc1)Nc1ccc([N+](=O)[O-])cc1` the value was 8.73%.
Consider `CN1C[C@H](C(=O)N[C@]2(C)O[C@@]3(O)[C@@H]4CCCN4C(=O)[C@H](Cc4ccccc4)N3C2=O)C=C2c3cccc4[nH]cc(c34)C[C@H]21`, for which the Potency result is “inactive”.
Consider `Nc1ccc([N+](=O)[O-])cc1N`, for which the Potency result is “inactive”.
For `CCOc1nc(F)cc2nc(S(=O)(=O)Nc3c(Cl)cccc3Cl)nn12`, the “activity change, negative = cytotoxicity” value was 0.706%.
As to `O=C(O)C(Cl)(Cl)Cl`, the Potency entry is “inactive”.
As for `C[C@@H]1CN(C2CCC(C#N)(c3ccc(F)cc3)CC2)CC[C@]1(C(=O)O)c1ccccc1` (stereo not given in full), the “activity change, negative = cytotoxicity” value is 31% [at 30.3 µM].
As to `CCCCCCC#N`, the “activity change, negative = cytotoxicity” value is 0.296%.
On to `Nc1ccc(-c2ccc(N)c(Cl)c2)cc1Cl`, for which the Potency result was “inactive”.
For the compound `C[C@]12CC[C@H]3[C@@H](CC[C@@]45O[C@@H]4C(O)=C(C#N)C[C@]35C)[C@@H]1CC[C@@H]2O`, the “activity change, negative = cytotoxicity” value was 1.27% [at 30.3 µM].
Regarding `O=C(O)c1cc(Oc2ccc(C(F)(F)F)cc2Cl)ccc1[N+](=O)[O-]`, the Potency result is “inactive”.
Take `CCBr`: the “activity change, negative = cytotoxicity” value is 5.35%.
Turning to `CN(C)C(=S)SSC(=S)N(C)C`, the Potency result was “inactive”.
Same read-out and setting: for `CC(C)=C[C@@H]1[C@@H](C(=O)OCc2coc(Cc3ccccc3)c2)C1(C)C` the value was “inactive”.
As to `COc1cc(N)c(Cl)cc1C(=O)NC1CN2CCC1CC2` (stereo not given), the “activity change, negative = cytotoxicity” value was 6.45% [at 30.3 µM].
